# Results reported in PubChem BioAssay (EPA / NIEHS).
# Records with an inconclusive call do not appear. The source made the active and inactive calls. The calls were made as follows, unless noted: active = hit-call score of the fitted dose curve at least 0.9, where 1 is the maximum; inactive = score below 0.9.
# Tests used:
# [1] = ACEA_ER_80hr: ACEA Biosciences xCELLigence Real-Time Cell Analysis on Estrogen Receptor Agonism for Proliferation (AID 2282667; active = hit-call score of the fitted dose curve at least 0.9, where 1 is the maximum); conditions: T47D proliferation, impedance (xCELLigence), 80 h
# In short: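 Real-time impedance growth kinetics of human T-47D breast cells read 80 h after dosing, gain-of-signal fitted relative to DMSO. Compounds: 1:4 serial series, top final concentration 100 uM, n = 2.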
# [2] = ATG_CRE_CIS: Attagene CIS-FACTORIAL HepG2 Assay for human cAMP Responsive Element (CRE) binding protein 3 (AID 2282926); conditions: HepG2 CRE cis-reporter, Attagene multiplexed mRNA; actives raise or lower the signal
# In short: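 Endogenous transcription factor activity read via CRE-regulated reporter transcripts in transfected HepG2 cells. After 24 h exposure, RNA was reverse-transcribed, amplified, fluorescently labelled and sized by capillary electrophoresis; gain or loss fitted against DMSO.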
# [3] = biological target: CCAAT/enhancer-binding protein beta (Homo sapiens) (UniProt P17676); experiment: ATG_C_EBP_CIS: Attagene CIS-FACTORIAL HepG2 Assay for human CCAAT/Enhancer Binding Protein (C/EBP) beta (AID 2282927); conditions: HepG2 Attagene cis-factorial transcription factor reporter; actives raise or lower the signal
# In short: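 Endogenous transcription factor activity in human liver HepG2 cells is inferred from induction of a CEBPB-linked reporter mRNA. Exposure lasts 24 h; activity is fitted in both directions relative to DMSO.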
# [4] = ATG_CMV_CIS: Attagene CIS-FACTORIAL HepG2 Assay for human CMV (Internal Marker) (AID 2282928); conditions: HepG2 CMV promoter reporter, transcription factor profiling; actives raise or lower the signal;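 also: endpoint acts as a background internal control marker rather than a target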
# In short: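 Readout: fluorescent reporter cDNA fragments separated by capillary electrophoresis after RT-PCR and HpaI cut. Cells: HepG2 carrying transfected cis-promoter reporter constructs, dosed 24 h. Endpoint serves as background internal-marker control, fit bidirectionally versus DMSO.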
# [5] = ATG_DR4_LXR_CIS: Attagene CIS-FACTORIAL HepG2 Assay for human Liver X Receptor (LXR), DR4 submotif (AID 2282929); conditions: HepG2 Attagene DR4 cis-reporter, mRNA transcription; actives raise or lower the signal
# In short: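 Endogenous factor activity at a DR4 cis-element is read as reporter mRNA in transiently transfected HepG2 cells. Exposure lasts 24 h; transcripts are amplified, fluorescently labelled and sized by capillary electrophoresis, with DMSO as baseline.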
# [6] = biological target: Aryl hydrocarbon receptor (Homo sapiens) (UniProt P35869); experiment: ATG_Ahr_CIS: Attagene CIS-FACTORIAL HepG2 Assay for human Aryl Hydrocarbon Receptor (Ahr) (AID 2282930); conditions: HepG2 AhR cis-factorial reporter transcription; actives raise or lower the signal
# In short: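 Transient MRTU transfection of HepG2 → 24 h compound exposure → total RNA, oligo(dT) RT → PCR, 6-FAM extension, HpaI cut → CE fluorescence. DMSO = baseline; bidirectional curve fit.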
# [7] = ATG_AP_1_CIS: Attagene CIS-FACTORIAL HepG2 Assay for human Activator Protein 1 (AP-1) (AID 2282931); conditions: HepG2 Attagene cis-factorial AP-1 reporter mRNA; actives raise or lower the signal
# In short: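 Fluorescence of labelled PCR fragments separated by capillary electrophoresis gives reporter mRNA levels. HepG2 with transfected cis-regulated reporter units, 24 h exposure; DMSO serves as baseline for bidirectional curve fits.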
# [8] = ATG_AP_2_CIS: Attagene CIS-FACTORIAL HepG2 Assay for human Activator Protein 2 (AP-2) (AID 2282932); conditions: HepG2 AP-2 cis-reporter, Attagene transcription factor profiling; actives raise or lower the signal
# In short: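 Endogenous transcription factor activity is reported through transfected multiplex reporter constructs in HepG2, after 24 h of compound exposure. Transcripts were quantified by RT-PCR and capillary electrophoresis of fluorescent fragments. Bidirectional fit against DMSO.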
# [9] = ATG_BRE_CIS: Attagene CIS-FACTORIAL HepG2 Assay for human Bone Morphogenetic Protein (BMP) Response Element (BRE) (AID 2282933); conditions: HepG2 BMP response element reporter, Attagene transcription factor profiling; actives raise or lower the signal
# In short: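 Gain- or loss-of-signal was derived by bidirectional fitting against DMSO controls. The signal came from reporter mRNA, measured by RT-PCR and capillary electrophoresis, in HepG2 cells transiently carrying multiple reporter units and dosed for 24 h.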
# [10] = biological target: Transcription factor E2F1 (Homo sapiens) (UniProt Q01094); experiment: ATG_E2F_CIS: Attagene CIS-FACTORIAL HepG2 Assay for human E2F Transcription Factor 1 (AID 2282935); conditions: HepG2 Attagene cis-reporter, E2F reporter RNA transcripts; actives raise or lower the signal
# In short: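 Gain or loss of reporter transcript, fitted against DMSO, reflects E2F1-driven transcription. Transiently transfected HepG2 dosed 24 h before RNA isolation. Quantified by fluorescent RT-PCR products separated by capillary electrophoresis.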
# [11] = ATG_E_Box_CIS: Attagene CIS-FACTORIAL HepG2 Assay for human Enhancer Box (E-box) (AID 2282936); conditions: HepG2 E-box cis-reporter transcription, actives raise or lower the signal
# In short: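 E-box-driven reporter transcripts measured in transiently transfected HepG2 after 24 h exposure: RNA reverse-transcribed, PCR-amplified, fluorescently labelled, digested and resolved by capillary electrophoresis. Gain or loss relative to DMSO.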
# [12] = ATG_M_61_CIS: Attagene CIS-FACTORIAL HepG2 Assay for M61 Transcription Factor (Internal Marker) (AID 2282937); conditions: HepG2 Attagene CIS-FACTORIAL M61 internal marker reporter; actives raise or lower the signal
# In short: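 This endpoint serves as an internal background control within a multiplexed HepG2 cis-reporter panel. Cells are exposed for 24 h; reporter mRNA is amplified, fluorescently labelled and sized by capillary electrophoresis, with DMSO as negative control.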
# [13] = ATG_EGR_CIS: Attagene CIS-FACTORIAL HepG2 Assay for human Early Growth Response 1 (EGR1) (AID 2282938); conditions: HepG2 Attagene CIS-FACTORIAL EGR reporter mRNA; actives raise or lower the signal
# In short: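 HepG2, transient MRTU transfection (cis promoters), 24 h compound. RNA → RT (oligo-dT) → PCR → 6-FAM labelling → HpaI cut → CE fluorescence. Bidirectional fit, DMSO baseline.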
# [14] = ATG_M_19_CIS: Attagene CIS-FACTORIAL HepG2 Assay for M19 Transcription Factor (Internal Marker) (AID 2282939); conditions: HepG2 Attagene CIS-FACTORIAL M19 internal marker reporter; actives raise or lower the signal
# In short: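 Following a 24 h exposure, RNA from transfected HepG2 cells was reverse-transcribed, PCR-amplified with reporter-specific primers, end-labelled with 6-FAM and HpaI-digested before capillary separation. Values represent gain or loss versus DMSO.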
# [15] = ATG_ERE_CIS: Attagene CIS-FACTORIAL HepG2 Assay for Estrogen Response Element (ERE) (AID 2282940); conditions: HepG2 ERE cis-reporter, Attagene RNA transcript; actives raise or lower the signal
# In short: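 HepG2, transient cis-reporter units, 24 h exposure. RNA isolated, oligo(dT) RT, reporter-specific PCR, FAM extension, HpaI cut, CE detection. Gain/loss-of-signal vs DMSO.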
# [16] = ATG_Ets_CIS: Attagene CIS-FACTORIAL HepG2 Assay for human Erythroblast Transformation Specific (ETS) (AID 2282941); conditions: HepG2 ETS cis-reporter transcription, actives raise or lower the signal
# In short: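 RT-PCR/capillary electrophoresis fluorescence read-out of reporter mRNA; HepG2 transient multi-reporter transfection; 24 h compound exposure; gain or loss of signal fitted bidirectionally relative to DMSO.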
# [17] = biological target: Hepatocyte nuclear factor 3-beta (Homo sapiens) (UniProt Q9Y261); experiment: ATG_FoxA2_CIS: Attagene CIS-FACTORIAL HepG2 Assay for human Forkhead box A2 (FOXA2) (AID 2282942); conditions: HepG2 cis-reporter transcription factor activity, 24 h; actives raise or lower the signal
# In short: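 Cells: HepG2, transient multiplex reporter transfection. Exposure 24 h. Detection: reporter-specific RT-PCR, fluorescent labelling, restriction digest, capillary electrophoresis. Analysis: bidirectional curve fit, DMSO as negative control.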
# [18] = ATG_FoxO_CIS: Attagene CIS-FACTORIAL HepG2 Assay for human Forkhead box O (FoxO) (AID 2282943); conditions: HepG2 Attagene cis-reporter, FoxO element, mRNA; actives raise or lower the signal
# In short: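 HepG2, transient MRTU transfection (cis element, endogenous TFs). Dose 24 h. TriZol RNA → oligo(dT) RT → PCR → 6-FAM primer extension → HpaI cut → CE. Gain/loss vs DMSO.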
# [19] = ATG_GATA_CIS: Attagene CIS-FACTORIAL HepG2 Assay for human GATA Binding Protein (AID 2282944); conditions: HepG2 GATA cis-element reporter, Attagene multiplex mRNA; actives raise or lower the signal
# In short: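 DMSO serves as negative control and baseline for bidirectional fitting of reporter mRNA changes. HepG2 cells bearing transiently transfected cis-promoter reporters were exposed 24 h; transcripts detected via RT-PCR and capillary electrophoresis.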
# [20] = biological target: Retinoic acid receptor alpha (Homo sapiens) (UniProt P10276); experiment: ATG_DR5_RAR_CIS: Attagene CIS-FACTORIAL HepG2 Assay for human Retinoic Acid Receptor Alpha (RARE), DR5 submotif (AID 2282934); conditions: HepG2 Attagene cis-factorial RARE DR5 reporter, mRNA; actives raise or lower the signal;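 as to AC50: reporter responds to endogenous RAR alpha beta and gamma in HepG2 not RARA alone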
# In short: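 Transient MRTU transfection of HepG2; 24 h compound treatment; TriZol RNA, oligo(dT) RT, PCR, FAM labelling, capillary electrophoresis. Bidirectional fit vs DMSO. Endogenous TF activity at DR5 RARE.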
# Chain of Aryl hydrocarbon receptor (Homo sapiens) (P35869 whole entry, looked up): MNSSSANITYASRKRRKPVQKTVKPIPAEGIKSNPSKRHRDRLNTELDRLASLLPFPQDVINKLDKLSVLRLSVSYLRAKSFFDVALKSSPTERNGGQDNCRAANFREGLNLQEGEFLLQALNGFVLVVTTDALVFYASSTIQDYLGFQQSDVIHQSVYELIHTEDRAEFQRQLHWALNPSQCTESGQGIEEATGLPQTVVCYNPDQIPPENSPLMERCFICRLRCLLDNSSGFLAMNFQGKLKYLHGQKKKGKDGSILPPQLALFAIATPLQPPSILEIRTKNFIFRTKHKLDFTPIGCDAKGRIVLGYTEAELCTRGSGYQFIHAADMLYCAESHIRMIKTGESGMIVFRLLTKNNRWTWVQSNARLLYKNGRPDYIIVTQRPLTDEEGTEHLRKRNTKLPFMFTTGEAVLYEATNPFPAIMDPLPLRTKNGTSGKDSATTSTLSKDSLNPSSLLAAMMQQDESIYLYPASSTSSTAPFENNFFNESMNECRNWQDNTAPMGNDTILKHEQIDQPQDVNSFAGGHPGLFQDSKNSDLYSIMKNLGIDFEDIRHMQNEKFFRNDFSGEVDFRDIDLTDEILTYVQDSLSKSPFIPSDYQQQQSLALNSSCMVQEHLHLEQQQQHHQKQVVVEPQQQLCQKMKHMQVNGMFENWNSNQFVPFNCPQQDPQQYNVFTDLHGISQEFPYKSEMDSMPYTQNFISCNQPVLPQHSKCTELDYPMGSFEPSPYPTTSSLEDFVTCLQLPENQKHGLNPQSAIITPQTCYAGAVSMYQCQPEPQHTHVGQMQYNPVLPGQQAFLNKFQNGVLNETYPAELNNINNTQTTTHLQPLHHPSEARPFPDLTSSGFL
# Chain of Hepatocyte nuclear factor 3-beta (Homo sapiens) (Q9Y261 whole entry, looked up): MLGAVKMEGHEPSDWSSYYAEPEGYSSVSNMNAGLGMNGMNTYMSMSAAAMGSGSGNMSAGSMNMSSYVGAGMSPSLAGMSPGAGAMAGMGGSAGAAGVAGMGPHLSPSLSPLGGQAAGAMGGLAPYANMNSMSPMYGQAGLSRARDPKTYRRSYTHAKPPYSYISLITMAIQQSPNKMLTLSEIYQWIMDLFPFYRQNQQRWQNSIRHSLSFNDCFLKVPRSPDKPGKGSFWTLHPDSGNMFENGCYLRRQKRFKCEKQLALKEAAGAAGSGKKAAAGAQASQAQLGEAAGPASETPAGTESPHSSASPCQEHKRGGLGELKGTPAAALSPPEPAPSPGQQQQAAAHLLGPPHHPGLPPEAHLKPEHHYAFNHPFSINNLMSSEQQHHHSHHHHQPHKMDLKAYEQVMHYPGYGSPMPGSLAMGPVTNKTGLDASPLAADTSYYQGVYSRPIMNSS
# Chain of Retinoic acid receptor alpha (Homo sapiens) (P10276 whole entry, looked up): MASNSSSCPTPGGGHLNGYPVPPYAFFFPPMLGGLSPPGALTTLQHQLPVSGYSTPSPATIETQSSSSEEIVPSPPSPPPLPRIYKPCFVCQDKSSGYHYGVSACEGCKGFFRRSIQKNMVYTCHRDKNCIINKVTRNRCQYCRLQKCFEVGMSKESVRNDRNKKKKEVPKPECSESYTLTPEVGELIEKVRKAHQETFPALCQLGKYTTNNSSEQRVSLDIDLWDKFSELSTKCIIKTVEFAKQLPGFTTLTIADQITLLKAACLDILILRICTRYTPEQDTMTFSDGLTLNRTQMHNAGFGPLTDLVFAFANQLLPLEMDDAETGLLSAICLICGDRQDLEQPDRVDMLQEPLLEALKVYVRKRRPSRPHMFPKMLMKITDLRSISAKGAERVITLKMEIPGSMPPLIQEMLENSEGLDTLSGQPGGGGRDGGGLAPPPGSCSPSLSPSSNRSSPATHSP
# Chain of CCAAT/enhancer-binding protein beta (Homo sapiens) (P17676 whole entry, looked up): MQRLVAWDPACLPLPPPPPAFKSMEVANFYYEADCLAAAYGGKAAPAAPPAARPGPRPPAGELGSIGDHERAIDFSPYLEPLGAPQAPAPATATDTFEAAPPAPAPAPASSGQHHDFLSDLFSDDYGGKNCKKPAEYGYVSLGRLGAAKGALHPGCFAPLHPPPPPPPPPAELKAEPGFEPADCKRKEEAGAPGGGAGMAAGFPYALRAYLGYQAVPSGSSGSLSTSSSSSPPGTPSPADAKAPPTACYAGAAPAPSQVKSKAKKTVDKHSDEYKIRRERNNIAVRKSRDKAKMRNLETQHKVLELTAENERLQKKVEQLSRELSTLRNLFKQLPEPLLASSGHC
# Chain of Transcription factor E2F1 (Homo sapiens) (Q01094 whole entry, looked up): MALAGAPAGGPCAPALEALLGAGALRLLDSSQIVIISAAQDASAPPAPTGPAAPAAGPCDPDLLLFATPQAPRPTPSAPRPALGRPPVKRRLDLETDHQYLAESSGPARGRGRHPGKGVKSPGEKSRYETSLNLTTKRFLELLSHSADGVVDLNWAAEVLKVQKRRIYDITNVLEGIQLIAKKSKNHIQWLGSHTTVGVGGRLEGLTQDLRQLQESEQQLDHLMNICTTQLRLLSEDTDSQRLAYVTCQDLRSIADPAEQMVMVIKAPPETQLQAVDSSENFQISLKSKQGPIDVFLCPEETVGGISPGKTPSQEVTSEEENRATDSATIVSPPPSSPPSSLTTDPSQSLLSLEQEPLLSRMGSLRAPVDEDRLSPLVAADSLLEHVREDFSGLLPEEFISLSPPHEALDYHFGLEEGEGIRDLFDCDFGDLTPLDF
compound,measurement,setting,value
NS(=O)(=O)C(F)(F)C(F)(F)C(F)(F)C(F)(F)C(F)(F)C(F)(F)F,outcome,[1],inactive
same,outcome,[2],inactive
same,outcome,[3],inactive
same,outcome,[4],inactive
same,outcome,[5],inactive
same,outcome,[6],inactive
same,outcome,[7],inactive
same,outcome,[8],inactive
same,outcome,[9],inactive
same,outcome,[10],inactive
same,outcome,[11],inactive
same,outcome,[12],inactive
same,outcome,[13],inactive
same,outcome,[14],inactive
same,AC50,[15],41.4 µM (active)
same,outcome,[16],inactive
same,outcome,[17],inactive
same,outcome,[18],inactive
same,outcome,[19],inactive
NC(=O)C(F)(F)C(F)(F)C(F)(F)C(F)(F)C(N)=O,outcome,[1],inactive
same,outcome,[2],inactive
same,outcome,[3],inactive
same,outcome,[4],inactive
same,outcome,[5],inactive
same,outcome,[6],inactive
same,outcome,[7],inactive
same,outcome,[8],inactive
same,outcome,[9],inactive
same,outcome,[10],inactive
same,outcome,[11],inactive
same,outcome,[12],inactive
same,outcome,[13],inactive
same,outcome,[14],inactive
same,outcome,[15],inactive
same,outcome,[16],inactive
same,outcome,[17],inactive
same,outcome,[18],inactive
same,outcome,[19],inactive
FC(F)(F)C(F)(F)C(F)(F)C(F)(F)C(F)(F)C(F)(F)CC[Si](Cl)(Cl)Cl,outcome,[1],inactive
same,outcome,[2],inactive
same,outcome,[3],inactive
same,outcome,[4],inactive
same,outcome,[5],inactive
same,outcome,[6],inactive
same,outcome,[7],inactive
same,outcome,[8],inactive
same,outcome,[10],inactive
same,outcome,[11],inactive
same,outcome,[12],inactive
same,outcome,[14],inactive
same,outcome,[15],inactive
same,outcome,[16],inactive
same,outcome,[17],inactive
same,outcome,[18],inactive
same,outcome,[19],inactive
Cc1ccc(S(=O)(=O)C(I)I)cc1,outcome,[1],inactive
same,AC50,[2],8.93 µM (active)
same,outcome,[3],inactive
same,outcome,[4],inactive
same,outcome,[5],inactive
same,AC50,[6],27.5 µM (active)
same,AC50,[7],51.7 µM (active)
same,AC50,[8],13.1 µM (active)
same,AC50,[20],8.88 µM (active)
same,outcome,[10],inactive
same,AC50,[11],24.3 µM (active)
same,outcome,[12],inactive
same,outcome,[13],inactive
same,outcome,[14],inactive
same,outcome,[15],inactive
same,AC50,[16],8.59 µM (active)
same,AC50,[18],5.14 µM (active)
same,AC50,[19],8.85 µM (active)
O=C(Cl)C(F)(F)C(F)(F)C(F)(F)C(F)(F)C(F)(F)C(F)(F)C(F)(F)F,AC50,[1],19.7 µM (active)
same,outcome,[2],inactive
same,outcome,[3],inactive
same,AC50,[4],63.3 µM (active)
same,outcome,[5],inactive
same,outcome,[6],inactive
same,AC50,[7],66.7 µM (active)
same,outcome,[8],inactive
same,outcome,[9],inactive
same,outcome,[10],inactive
same,outcome,[11],inactive
same,outcome,[12],inactive
same,outcome,[13],inactive
same,outcome,[14],inactive
same,AC50,[15],47.5 µM (active)
same,outcome,[16],inactive
same,outcome,[17],inactive
same,outcome,[18],inactive
same,outcome,[19],inactive
OCCCCl,outcome,[1],inactive
same,outcome,[2],inactive
same,outcome,[3],inactive
same,outcome,[4],inactive
same,outcome,[5],inactive
same,outcome,[6],inactive
same,outcome,[7],inactive
same,outcome,[9],inactive
same,outcome,[20],inactive
same,outcome,[10],inactive
same,outcome,[11],inactive
same,outcome,[12],inactive
same,outcome,[13],inactive
same,outcome,[14],inactive
same,outcome,[15],inactive
same,outcome,[16],inactive
same,outcome,[17],inactive
same,outcome,[18],inactive
same,outcome,[19],inactive
OCC(F)(F)C(F)(F)C(F)(F)C(F)(F)C(F)(F)C(F)(F)CO,AC50,[1],0.291 µM (active)
same,outcome,[2],inactive
same,outcome,[3],inactive
same,outcome,[4],inactive
same,outcome,[5],inactive
same,outcome,[6],inactive
same,outcome,[7],inactive
same,outcome,[20],inactive
same,outcome,[10],inactive
same,outcome,[11],inactive
same,outcome,[12],inactive
same,outcome,[13],inactive
same,outcome,[14],inactive
same,AC50,[15],0.0909 µM (active)
same,outcome,[16],inactive
same,outcome,[17],inactive
same,outcome,[18],inactive
same,outcome,[19],inactive
